Results as given in PubChem BioAssay AID449762 (Southern Research Specialized Biocontainment Screening …, 2010).
The whole screen tested about 330,000 compounds, of which about 1,900 (0.58%) were called active. About 4% were inconclusive and are not listed. No stated cut-off is given here; in the data, inconclusive means inhibition above about 70% without an active follow-up result; inactive means below that. Not all results are given here. Potency and affinity values are given separately.

Assay: M. tuberculosis growth inhibition, HTS (AID 449762);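 further: bacterial growth assessed after seven days of incubation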
Details: M. tuberculosis H37Rv growth inhibition, 7H9 media; at 25 µM; hits give high values
For `Cn1c(=O)cc(SCC(=O)N2CCCC2)c2ccc(Cl)cc21`, the inhibition was 3.77% (inactive).
For `Cn1c(=O)cc(SCC(=O)N2CCOCC2)c2ccc(Cl)cc21`, the inhibition was -11.3% (inactive).
With `Cc1cccc(CCNC(=O)c2cc(S(=O)(=O)N3CCCC3)cn2C)c1` the inhibition was -6.27% (inactive).
With `Cc1ccc(/C=C/C(=O)OCC(=O)NC(=O)NCc2ccccc2)cc1` the inhibition was -1.66% (inactive).
In the case of `Cc1ccc(C2C(C#N)=C(N)OC3=C2C(=O)CC(C)(C)C3)s1` (stereo not drawn), the inhibition is reported as 4.01% (inactive).
With `CC1(C)CC(=O)C2=C(C1)OC(N)=C([N+](=O)[O-])C2c1cccs1` (stereo not drawn) the inhibition was 3.64% (inactive).
With `COC(C(=O)Nc1cccc(F)c1)c1ccccc1` (stereo not drawn) the inhibition was 1.2% (inactive).
In the case of `CCN1CCN(c2ccc(S(=O)(=O)N3CCCCC3)cc2NC(=O)/C=C/c2ccc([N+](=O)[O-])cc2)CC1`, the inhibition is reported as 67.1% (inactive).
In the case of `COc1ccc(/C=C/C(=O)Nc2cc(S(=O)(=O)N3CCCCC3)ccc2N2CCCCC2)cc1OC`, the inhibition is reported as 6.87% (inactive).
In the case of `CCCCCNC(=O)c1ccc2c(c1)ncn2-c1ccc(OC)cc1`, the inhibition is reported as 13.7% (inactive).
For `CCOc1ccc([C@@H]2CC=C(C(=O)O)[C@H](c3ccc(Cl)cc3)N2S(=O)(=O)c2ccc(C)cc2)cc1`, the inhibition was -1.26% (inactive).
In the case of `Cn1cc(CCNC(=O)CC2C(=O)NCCN2Cc2cccc(Oc3ccccc3)c2)cn1` (stereo not drawn), the inhibition is reported as 2.08% (inactive).
With `CCCCCNC1=CC(=O)CC(c2ccccc2)C1` (stereo not drawn) the inhibition was -1.58% (inactive).
In the case of `CN(C)CCCNC1=CC(=O)CC(c2ccccc2)C1` (stereo not drawn), the inhibition is reported as -4.95% (inactive).
In the case of `COc1ncnc2c1cnn2-c1ccccc1`, the inhibition is reported as 7.17% (inactive).
With `C=CCOn1c(=O)c(-c2ccc(OCC)cc2)[n+]([O-])c2ccccc21` the inhibition was 6.39% (inactive).
With `O=C(CCCSc1nc2ccccc2[nH]1)N1CCN(c2ccc([N+](=O)[O-])cc2)CC1` the inhibition was -13.5% (inactive).
For `CC(C)CCNC(=O)C1CCCN(S(=O)(=O)c2ccc(-n3cnnn3)cc2)C1` (stereo not drawn), the inhibition was 1.26% (inactive).
With `C/C=C/C(=O)OCc1csc(CC(=O)Nc2ccccc2C)n1` the inhibition was -2.53% (inactive).
With `CCOC(=O)/C=C/C(=O)OCc1csc(CC(=O)Nc2ccccc2C)n1` the inhibition was -12.3% (inactive).
For `Cc1cc(NC(=O)/C(C#N)=C/c2ccc(-c3cccc(C(F)(F)F)c3)o2)n(-c2ccccc2)n1`, the inhibition was 9.74% (inactive).
In the case of `COc1ccc2nc(NNC(=O)COc3ccccc3)sc2c1`, the inhibition is reported as 6.88% (inactive).
In the case of `O=C(NNc1nc2ccccc2s1)Nc1ccc(F)cc1`, the inhibition is reported as 7.66% (inactive).
With `COc1ccc(OCC(=O)NNc2nc3ccccc3s2)cc1` the inhibition was 70% (inactive).
With `CC(=O)NNc1nc2ccccc2s1` the inhibition was -19.1% (inactive).
In the case of `CCc1[nH]nc(C(=O)N2CCCC(C(=O)c3cccc(OC(C)C)c3)C2)c1C` (stereo not drawn), the inhibition is reported as 8.32% (inactive).
For `CCOC(=O)Cn1nc(-c2ccc(C)cc2)ccc1=O`, the inhibition was -1.62% (inactive).
For `COC(=O)c1ccc(C(=O)OC)c(NC(=O)CSc2ccccn2)c1`, the inhibition was 45% (inactive).
With `CCOC(=O)c1ccccc1NC(=O)CSc1cccc[n+]1[O-]` the inhibition was -5.24% (inactive).
In the case of `Cc1c(Cl)cccc1NC(=O)CCN1CCN(C)CC1`, the inhibition is reported as -6.21% (inactive).
In the case of `O=C(NCCc1ccccc1)c1c(O)c2cccc3c2n(c1=O)CC3`, the inhibition is reported as -1.91% (inactive).
For `CCCCN(C(=O)NC(=O)Nc1ccc(C)cn1)S(C)(=O)=O`, the inhibition was -2% (inactive).
With `Cc1ccc(NC(=O)CSc2nc3ccccc3c(=O)n2CCCN2CCCCC2)cc1C` the inhibition was 24.1% (inactive).
With `CC1CCN(CCCn2c(SCC(=O)Nc3ccccc3Cl)nc3ccccc3c2=O)CC1` the inhibition was 6.66% (inactive).
In the case of `Cc1ccccc1N(Cc1cc(=O)[nH]c2ccccc12)C(=O)C(C)C`, the inhibition is reported as -1.51% (inactive).
In the case of `C#CCCC/C(=C\C(=O)N(C)[C@H](C(=O)N(C)[C@H](C(=O)N(C)[C@H](C(=O)N(C)[C@H](C(N)=O)C(C)C)C(C)C)C(C)C)C(C)C)OC`, the inhibition is reported as 2.88% (inactive).
In the case of `Cc1cccc([C@@H]2[C@@H]3C(=O)N(Cc4ccccc4)C(=O)[C@@H]3[C@]3(Cc4ccccc4)C(=O)N(c4cccc(Cl)c4)C(=O)N23)c1`, the inhibition is reported as 12.6% (inactive).
For `Cc1cc(Cn2nc(C(=O)NCc3cccc(Br)c3)cc2-c2ccccc2)on1`, the inhibition was 25.4% (inactive).
For `CN(C)C(=O)C1C2NC(=S)N(c3cccc(Cl)c3)C1(C)Oc1ccc(Cl)cc12` (stereo not drawn), the inhibition was -0.86% (inactive).
For `Cc1ccc(N2C(=S)NC3c4cc(Cl)ccc4OC2(C)C3C(=O)N(C)C)cc1` (stereo not drawn), the inhibition was 0.53% (inactive).
In the case of `CSc1cccc(CN2CCN(CCC(C)C)C(CCO)C2)c1` (stereo not drawn), the inhibition is reported as -6.35% (inactive).
In the case of `COc1ccc(NC(=O)c2cn(CCC#N)nc2-c2ccccc2)cc1`, the inhibition is reported as 1.76% (inactive).
In the case of `Cc1nc(C)c(C(=O)N(c2ccc(F)cc2)C(C(=O)NCC2CCCO2)c2ccccc2)s1` (stereo not drawn), the inhibition is reported as 6.83% (inactive).
In the case of `Cc1onc(C(=O)N2CCN(Cc3ccccc3)CC2)c1[N+](=O)[O-]`, the inhibition is reported as 3.07% (inactive).
For `CC(=N\NC(=O)c1ccccc1)/C(=N/O)C(=O)Nc1ccccc1`, the inhibition was 19.5% (inactive).
With `O=C1C(C2=C(O)c3ccccc3C2=O)=Nc2ccccc21` the inhibition was -18.6% (inactive).
In the case of `O=C1C(c2c(O)[nH]c3ccccc23)=Nc2ccccc21`, the inhibition is reported as 26.2% (inactive).
For `O=C(CCCn1c(=O)[nH]c2cc(Cl)ccc2c1=O)NCCCN1CCCC1=O`, the inhibition was 1.6% (inactive).
In the case of `C=CCn1c(SC)nnc1-c1ccc2ncccc2c1`, the inhibition is reported as 0.53% (inactive).
For `COc1ccc(NC(=O)c2ccc(COc3ccccc3Br)o2)cc1OC`, the inhibition was 55.9% (inactive).
With `COc1ccccc1OCc1ccc(C(=O)Nc2cc(OC)c(OC)c(OC)c2)o1` the inhibition was 1.45% (inactive).
For `O=C1CC2(CCCCC2)Oc2ccccc21`, the inhibition was 2.84% (inactive).
For `O=C(NCC1CC1)c1ccc(Oc2cc(Cl)cc(Cl)c2)o1`, the inhibition was 8.88% (inactive).
For `Fc1ccc(/C=C\c2nccc3c2[nH]c2ccccc23)cc1`, the inhibition was 3.87% (inactive).
For `N#Cc1ccc(/C=C\c2nccc3c2[nH]c2ccccc23)cc1`, the inhibition was 23.4% (inactive).
With `CCCn1c(SCC(=O)N2CCCc3ccccc32)nnc1-c1ccco1` the inhibition was -5.68% (inactive).
In the case of `CCOC(=O)c1nc(C)c(C(C)=O)s1`, the inhibition is reported as -0.23% (inactive).
In the case of `C=CCN(C/C(=N\O)c1sc(C(=O)OCC)nc1C)c1cccc(Br)c1`, the inhibition is reported as 62.6% (inactive).
